One may read the AC50 as the concentration giving half of the maximal activity seen.

Results on four compounds are retold here after PubChem BioAssay (EPA / NIEHS).

The structures appear in SMILES notation. Calls of active or inactive are those of the source. The calls were made as follows: active = hit-call score of the fitted dose curve at least 0.9, where 1 is the maximum; inactive = score below 0.9.

What all share (conditions): mRNA level, 48 h; actives raise or lower the signal
Read-out in one test: BCL2L11 (gene 10018)
Briefly: LTEA_HepaRG_BCL2L11: Life Technologies and Expression Analysis (LTEA) Assay for Bcl-2 (BCL2L11) gene using HepaRG (AID 2283473). The method in brief:
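Human hepatic HepaRG cultures are treated 48 h with test chemicals (maximum 100 uM, 0.5% DMSO vehicle). Expression of BCL2L11 is measured by qRT-PCR against ACTB, GAPDH and POLR2A, with activity in either direction scored relative to vehicle.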

Read-out in test [1]: Apolipoprotein A-V (APOA5) gene, APOA5 (gene 116519)
Briefly: LTEA_HepaRG_APOA5: Life Technologies and Expression Analysis (LTEA) Assay for Apolipoprotein A-V (APOA5) gene using HepaRG (AID 2283474). A digest of the protocol: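 Concentration-response of APOA5 expression in HepaRG: eight half-log doses to 100 uM, 48 h, qRT-PCR normalized to ACTB/GAPDH/POLR2A, bidirectional fitting with 0.5% DMSO as baseline.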

Read-out in test [2]: Apoptosis regulator Bcl-2 (Homo sapiens) (UniProt P10415)
The experiment in a line: LTEA_HepaRG_BCL2: Life Technologies and Expression Analysis (LTEA) Assay for Bcl-2 gene using HepaRG (AID 2283475). The method in brief: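 Differentiated HepaRG cells in serum-free induction medium were exposed for 48 h to eight half-log concentrations up to 100 uM in 0.5% DMSO, in duplicate. BCL2 mRNA was quantified by TaqMan qRT-PCR normalised to ACTB, GAPDH and POLR2A, with bidirectional fitting versus DMSO.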

Read-out in test [3]: Bcl-2 (BID) gene, BID (gene 637)
Briefly: LTEA_HepaRG_BID: Life Technologies and Expression Analysis (LTEA) Assay for Bcl-2 (BID) gene using HepaRG (AID 2283476). The method in brief:
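Differentiated HepaRG cells in serum-free induction medium were exposed in duplicate for 48 h to eight half-log concentrations up to 100 uM in 0.5% DMSO. BID mRNA was quantified by qRT-PCR, normalized to ACTB, GAPDH and POLR2A.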

Read-out in a further test: Caspase-3 (Homo sapiens) (UniProt P42574)
The experiment in a line: LTEA_HepaRG_CASP3: Life Technologies and Expression Analysis (LTEA) Assay for cysteine-aspartic acid protease (CASP3) using HepaRG (AID 2283477). A digest of the protocol:
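Transcript-level assay: CASP3 mRNA in human HepaRG after 48 h treatment, eight half-log concentrations from 100 uM in 0.5% DMSO, quantified by qRT-PCR.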

Read-out in test [4]: Cytochrome P450 (CYP24A1), CYP24A1 (gene 1591)
The experiment in a line: LTEA_HepaRG_CYP24A1: Life Technologies and Expression Analysis (LTEA) Assay for Cytochrome P450 (CYP24A1) using HepaRG (AID 2283478). The method in brief: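 Gene expression of CYP24A1 by TaqMan qRT-PCR in HepaRG after 48 h treatment, highest concentration 100 uM; activity fitted in both directions relative to DMSO vehicle.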

Read-out in test [5]: cysteine-aspartic acid protease (CASP8), CASP8 (gene 841)
Briefly: LTEA_HepaRG_CASP8: Life Technologies and Expression Analysis (LTEA) Assay for cysteine-aspartic acid protease (CASP8) using HepaRG (AID 2283480). The method in brief: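 HepaRG, 48 h exposure, duplicate wells; 8 conc, half-log from 100 uM, 0.5% DMSO. Serum-free induction medium. CASP8 mRNA by TaqMan qRT-PCR, norm. ACTB/GAPDH/POLR2A; gain/loss fitted vs DMSO.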

Read-out in test [6]: Cytochrome P450 (CYP2B6), CYP2B6 (gene 1555)
Briefly: LTEA_HepaRG_CYP2B6: Life Technologies and Expression Analysis (LTEA) Assay for Cytochrome P450 (CYP2B6) using HepaRG (AID 2283481). A digest of the protocol: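 Human HepaRG, 48 h dosing, 0.5% DMSO vehicle, top dose 100 uM. CYP2B6 transcript by qRT-PCR, housekeeping-normalized, bidirectional curve fit.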

Read-out in test [7]: Cytochrome P450 2C19 (Homo sapiens) (UniProt P33261)
The experiment in a line: LTEA_HepaRG_CYP2C19: Life Technologies and Expression Analysis (LTEA) Assay for CYP2C19 using HepaRG (AID 2283482). The method in brief: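 Endpoint: CYP2C19 mRNA change, bidirectional fit vs 0.5% DMSO. Cells: HepaRG, 48 h exposure, eight-point series topping at 100 uM. Quantitation: qRT-PCR normalized to ACTB, GAPDH, POLR2A.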

Read-out in the next test: CYP2C8 (gene 1558)
The experiment in a line: LTEA_HepaRG_CYP2C8: Life Technologies and Expression Analysis (LTEA) Assay for CYP2C8 using HepaRG (AID 2283483). The method in brief: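 CYP2C8 mRNA induction or loss, by qRT-PCR normalized to ACTB/GAPDH/POLR2A, is read in HepaRG cells after 48 h treatment. Concentrations run from 100 uM down in half-log dilutions, with 0.5% DMSO as vehicle and baseline.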

Read-out in a further test: CYP2E1 (gene 1571)
Briefly: LTEA_HepaRG_CYP2E1: Life Technologies and Expression Analysis (LTEA) Assay for CYP2E1 using HepaRG (AID 2283485). A digest of the protocol: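 HepaRG cells in serum-free induction medium exposed 48 h to test chemicals, 8 half-log concentrations up to 100 uM in 0.5% DMSO, duplicate. CYP2E1 mRNA by qRT-PCR, normalized to ACTB, GAPDH, POLR2A; bidirectional fit versus DMSO.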

Read-out in another test: CYP4A11 (gene 1579)
The experiment in a line: LTEA_HepaRG_CYP4A11: Life Technologies and Expression Analysis (LTEA) Assay for CYP4A11 using HepaRG (AID 2283486). The method in brief:
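Human hepatic HepaRG cultures receive duplicate 48 h exposures across a concentration-response series topping at 100 uM. Expression changes in CYP4A11 are measured by qRT-PCR relative to DMSO controls.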

Read-out in test [8]: DNA damage-inducible transcript 3 (DDIT3), DDIT3 (gene 1649)
The experiment in a line: LTEA_HepaRG_DDIT3: Life Technologies and Expression Analysis (LTEA) Assay for DNA damage-inducible transcript 3 (DDIT3) using HepaRG (AID 2283488). The method in brief:
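Differentiated human HepaRG cells in serum-free induction medium were exposed in duplicate for 48 h to 8 concentrations (top 100 uM, half-log steps, 0.5% DMSO). DDIT3 mRNA measured by TaqMan qRT-PCR, normalized to ACTB/GAPDH/POLR2A; bidirectional fit versus DMSO.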

Read-out in test [9]: Pro-epidermal growth factor (Homo sapiens) (UniProt P01133)
Briefly: LTEA_HepaRG_EGF: Life Technologies and Expression Analysis (LTEA) Assay for Epidermal growth factor (EGF) using HepaRG (AID 2283489). A digest of the protocol: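 Concentration-response mRNA assay: HepaRG cells dosed 48 h (max 100 uM, 0.5% DMSO), EGF measured by qRT-PCR and normalized to ACTB/GAPDH/POLR2A.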

Read-out in test [10]: Early growth response protein 1 (EGR1) transcription factor, EGR1 (gene 1958)
The experiment in a line: LTEA_HepaRG_EGR1: Life Technologies and Expression Analysis (LTEA) Assay for Early growth response protein 1 (EGR1) transcription factor using HepaRG (AID 2283490). The method in brief: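 Read-out is EGR1 mRNA level by qRT-PCR, normalized to three housekeeping genes and analysed for gain or loss of signal against 0.5% DMSO. Source cells: human HepaRG, treated 48 h at up to 100 uM in half-log dilutions.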

Read-out in test [11]: Ezrin (EZR), EZR (gene 7430)
The experiment in a line: LTEA_HepaRG_EZR: Life Technologies and Expression Analysis (LTEA) Assay for Ezrin (EZR) using HepaRG (AID 2283491). A digest of the protocol:
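Gain or loss of EZR mRNA is scored relative to 0.5% DMSO in human HepaRG cultures treated 48 h with test chemicals in duplicate, eight half-log concentrations from 100 uM.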

Read-out in test [12]: Cytochrome P450 3A7 (Homo sapiens) (UniProt P24462)
Briefly: LTEA_HepaRG_CYP3A7: Life Technologies and Expression Analysis (LTEA) Assay for CYP3A7 using HepaRG (AID 2283492). The method in brief:
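qRT-PCR of CYP3A7 in HepaRG lysates after 48 h treatment; concentration-response (8 points, max 100 uM) analysed bidirectionally relative to 0.5% DMSO controls.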

Read-out in test [13]: Cytochrome P450 (CYP1A2), CYP1A2 (gene 1544)
The experiment in a line: LTEA_HepaRG_CYP1A2: Life Technologies and Expression Analysis (LTEA) Assay for Cytochrome P450 (CYP1A2) using HepaRG (AID 2283479). A digest of the protocol: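 In duplicate wells, HepaRG cultures maintained in 0.5% DMSO were treated 48 h across an 8-point, half-log series topping at 100 uM; phenobarbital (1 mM) served as induction control. Expression was read by qRT-PCR.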

Read-out in the next test: CYP2C9 (gene 1559)
Briefly: LTEA_HepaRG_CYP2C9: Life Technologies and Expression Analysis (LTEA) Assay for CYP2C9 using HepaRG (AID 2283484). The method in brief:
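Cells plated 48 h, switched to serum-free induction medium, then treated in duplicate for 48 h at eight concentrations (max 100 uM, 0.5% DMSO). RNA then analysed by qRT-PCR for CYP2C9; curves fitted in both directions relative to DMSO.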

Caspase-3 (Homo sapiens), sequence (P42574 whole entry, looked up): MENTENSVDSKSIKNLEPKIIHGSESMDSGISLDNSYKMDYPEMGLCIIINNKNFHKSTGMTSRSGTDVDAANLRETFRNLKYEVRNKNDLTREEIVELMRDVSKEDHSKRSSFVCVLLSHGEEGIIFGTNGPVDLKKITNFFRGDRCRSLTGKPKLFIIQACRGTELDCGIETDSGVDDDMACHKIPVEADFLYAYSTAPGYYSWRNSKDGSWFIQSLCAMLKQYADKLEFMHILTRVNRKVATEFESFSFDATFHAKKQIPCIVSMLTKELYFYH
Apoptosis regulator Bcl-2 (Homo sapiens), sequence (P10415 whole entry, looked up): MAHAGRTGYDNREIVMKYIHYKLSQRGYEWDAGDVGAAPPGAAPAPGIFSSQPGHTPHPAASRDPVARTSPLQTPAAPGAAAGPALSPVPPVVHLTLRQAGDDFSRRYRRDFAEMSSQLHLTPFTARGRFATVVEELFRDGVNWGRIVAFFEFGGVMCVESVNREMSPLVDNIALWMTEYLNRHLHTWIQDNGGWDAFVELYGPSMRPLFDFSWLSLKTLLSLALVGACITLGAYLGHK
Cytochrome P450 2C19 (Homo sapiens), sequence (P33261 whole entry, looked up): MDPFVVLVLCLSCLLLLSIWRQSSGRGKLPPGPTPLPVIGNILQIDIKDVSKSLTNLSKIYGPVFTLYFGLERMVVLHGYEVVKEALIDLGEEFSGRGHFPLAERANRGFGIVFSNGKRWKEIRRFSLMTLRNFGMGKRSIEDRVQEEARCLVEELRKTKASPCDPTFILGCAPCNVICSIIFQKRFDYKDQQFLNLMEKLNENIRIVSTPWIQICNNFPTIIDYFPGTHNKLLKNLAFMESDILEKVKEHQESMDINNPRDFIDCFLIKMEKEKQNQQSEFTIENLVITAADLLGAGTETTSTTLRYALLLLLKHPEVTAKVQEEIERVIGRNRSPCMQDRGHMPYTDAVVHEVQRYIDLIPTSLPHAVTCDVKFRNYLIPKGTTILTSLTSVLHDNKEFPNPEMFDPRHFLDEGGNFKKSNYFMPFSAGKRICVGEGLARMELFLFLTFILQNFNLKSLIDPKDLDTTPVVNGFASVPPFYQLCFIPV
Cytochrome P450 3A7 (Homo sapiens), sequence (P24462 whole entry, looked up): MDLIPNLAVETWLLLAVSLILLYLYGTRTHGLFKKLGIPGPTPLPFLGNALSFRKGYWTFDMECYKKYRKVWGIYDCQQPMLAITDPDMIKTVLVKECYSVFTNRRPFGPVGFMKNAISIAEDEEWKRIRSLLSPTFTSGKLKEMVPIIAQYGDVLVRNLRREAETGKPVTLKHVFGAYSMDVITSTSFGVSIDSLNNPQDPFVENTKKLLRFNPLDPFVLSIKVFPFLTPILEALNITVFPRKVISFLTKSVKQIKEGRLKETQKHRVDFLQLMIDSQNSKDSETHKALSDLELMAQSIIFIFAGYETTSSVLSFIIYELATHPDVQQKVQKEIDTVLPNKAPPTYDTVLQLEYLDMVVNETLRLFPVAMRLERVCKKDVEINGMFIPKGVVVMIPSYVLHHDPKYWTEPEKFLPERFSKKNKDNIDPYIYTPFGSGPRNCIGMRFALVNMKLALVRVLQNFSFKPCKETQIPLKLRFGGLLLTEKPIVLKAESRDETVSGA

Regarding `CN(C)[C@@H]1C(=O)C(C(N)=O)=C(O)[C@@]2(O)C(=O)C3=C(O)c4c(O)cccc4[C@@](C)(O)[C@H]3C[C@@H]12`, the compound was classed as inactive (with BCL2L11 (gene 10018); in [1]; in test [2]; in [3]; with Caspase-3 (Homo sapiens); in test [4]). In addition, the compound was classed as inactive (in test [5]; in test [6]; in [7]; in the test with CYP2C8 (gene 1558); in the test with CYP2E1 (gene 1571); with CYP4A11 (gene 1579)). The outcome in test [8], in test [9], in [10], in test [11] and in test [12] was inactive.

`CCN(CC)CCO`: the result (with BCL2L11 (gene 10018); in [1]; in test [2]; in test [3]; in the test with Caspase-3 (Homo sapiens); in [4]) was inactive. In addition, the call (in test [13]; in [5]; in [6]; in test [7]; with CYP2C9 (gene 1559); with CYP2E1 (gene 1571)) was inactive. For the same compound, the compound was classed as inactive (in the test with CYP4A11 (gene 1579); in test [8]; in test [9]; in [10]; in [11]; in [12]).

In the case of `COC(=O)Nc1nc2ccccc2[nH]1`, the compound was called inactive (in the test with BCL2L11 (gene 10018); in test [1]; in [2]; in [3]; in the test with Caspase-3 (Homo sapiens); in [4]). For the same compound, the compound was classed as inactive (in test [5]; in test [7]; with CYP2C9 (gene 1559); with CYP2E1 (gene 1571); with CYP4A11 (gene 1579); in test [8]). For the same compound, the result in test [9], in test [10], in test [11] and in [12] was inactive. The figures for the AC50 in [13] and in test [6] were 31.8 µM (active) and 3.97 µM (active), respectively.

On to `C[C@]12C=CC3=C4CCC(=O)C=C4CC[C@H]3[C@@H]1CC[C@@H]2O`, for which the result (with BCL2L11 (gene 10018); in test [1]; in test [3]; in the test with Caspase-3 (Homo sapiens); in test [13]; in test [5]) was inactive. Also, the compound was classed as inactive in test [8], in [9] and in test [11]. The AC50 in [2] was 14.8 µM (active); in test [7] it was 65.3 µM (active); in the test with CYP2C9 (gene 1559) it was 50 µM (active).
